DT40 TDP1 no CPT: qHTS for Inhibitors of human tyrosyl-DNA phosphodiesterase 1 (TDP1): qHTS in cells in absence of CPT; DT40 Tdp1-/- hTDP1 cells, no CPT, ATP luminescence, 48 h; Potency, µM (titrated, usually from 46.2 µM), actives largely listed as inhibitors; 420,000 tested, 15% active; further: nearly all actives have a fitted effect of over 55% in size
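Growth kinetics read by CellTiter-Glo luminescence after ≥48 hr at 37 °C. Cells: DT40 Tdp1-/- stably carrying human TDP1, 400 per well, compound exposure in the absence of CPT (DMSO vehicle).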
TDP1 cell CPT: growth inhibition of DT40 Tdp1-/-;hTDP1 cells with camptothecin (screen for TDP1 inhibitors); 420,000 tested, 12% active; chicken DT40 Tdp1-/-;hTDP1 cells + 20 nM CPT, ATP luminescence, 48 h; Potency, µM (series often up to 46.2 µM), actives largely listed as inhibitors; AID 686979; further: nearly all actives have a fitted effect of over 55% in size
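Chicken DT40 Tdp1-/- cells stably complemented with human TDP1 were seeded at 400 cells/well in medium containing 20 nM camptothecin, exposed to pin-transferred compounds, and grown at 37 °C for at least 48 hr. Viability was read as ATP luminescence.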
TDP1 inh: inhibitors of human tyrosyl-DNA phosphodiesterase TDP1; recombinant TDP1, AlphaScreen DNA substrate cleavage; 350,000 tested, 0.28% active; Q9NUW8; AID 485290; Potency, µM (titrated, usually from 130 µM), hits mostly inhibitors; further: nearly all actives have a fitted effect of over 40% in size
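E. coli-derived human Tdp1, 1 nM final. Cpd preinc 15 min RT; substrate 15 nM final, 5 min RT; AS bead mix 10 ug/ml final, 10 min RT. Signal loss = tyrosine-FITC cleavage. No-enzyme wells = max signal.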
ClpP mod: qHTS Assay for Activators of ClpP | Potency, µM (series often up to 57.5 µM) | AID 651965, 2013 | purified B. subtilis ClpP, FRET peptide cleavage, 20 min | 340,000 tested, 1.9% active | ATP-dependent Clp protease proteolytic subunit (Bacillus subtilis (strain 168)), P80244; active means well fitted falling curve with a large enough effect; inconclusive means small, poorly fitted or top-dose-only effect; inactive means no such curve, though single readings can be large or run the other way; further: the source files actives as falling curves though it sought activators and does not explain the sign; nearly all actives have a fitted effect of over 65% in size
Target sequence (P80244 whole entry, looked up): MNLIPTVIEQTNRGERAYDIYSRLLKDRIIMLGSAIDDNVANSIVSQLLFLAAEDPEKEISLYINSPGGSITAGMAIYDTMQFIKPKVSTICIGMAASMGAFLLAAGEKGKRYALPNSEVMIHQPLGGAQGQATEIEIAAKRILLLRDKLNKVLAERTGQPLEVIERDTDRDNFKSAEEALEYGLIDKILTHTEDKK
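FRET quenching reversal measured ClpP activation: 10 microg/mL B. subtilis ClpP at pH 8 with the FRET-FV decapeptide, read at 430 nm after 320 nm excitation. The 20-min minus 0-min signal was scaled between DMSO/no-enzyme wells and ADEP (5.8 microM final).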
Large screens that a line does not name were inactive; ! = a repeat was not active. Most compounds without a hit are left out; they make up all but 17% or so of the library. Unless noted, the call rests on the fitted dose curve; in most records, active means well fitted curve in the direction sought with a large enough effect; inconclusive means small, poorly fitted or top-dose-only effect, or another doubt; inactive means no such curve, though single readings can be large; an effect the other way counts as inactive or inconclusive.

Cc1ccc(N/N=C(\C#N)C(N)=S)cc1C	DT40 TDP1 no CPT 18µM, TDP1 cell CPT 10µM
Cc1cc(C)c(NC(=O)c2cn3c4c(c(N5CCN(C)CC5)c(F)cc4c2=O)OCC3C)c(C)c1 (centres undefined)	DT40 TDP1 no CPT inconclusive, TDP1 cell CPT 18µM
CCNc1nc(NCc2ccco2)c2ccccc2n1	DT40 TDP1 no CPT 11µM, TDP1 cell CPT 11µM (no result: TDP1 inh)
Cc1ccc(Nc2nc3ccccc3[nH]2)nc1	DT40 TDP1 no CPT 16µM, TDP1 cell CPT inconclusive, ClpP mod 35µM
CN1CCN(C(CNC(=O)c2ccc(F)cc2)c2ccc3c(c2)OCO3)CC1 (centres undefined)	none
COc1ccc(S(=O)(=O)N2CCOc3ccccc32)cc1	DT40 TDP1 no CPT 3.7µM, TDP1 cell CPT 5.2µM (no result: TDP1 inh)
CC(C)C[C@H](NC(=O)c1[nH]cnc1C(=O)N[C@H](C)c1ccccc1)C(=O)OC(C)(C)C	DT40 TDP1 no CPT 18µM, TDP1 cell CPT inconclusive
O=C(Nc1ccc(NC(=S)NC(=O)c2ccco2)cc1)c1ccc(Br)cc1	none (no result: TDP1 inh)
Cc1nc2cc(C(=O)O)ccc2n1-c1ccc(C(C)C)cc1	none
COCc1cc(=O)[nH]c(Nc2nc(C)c3ccccc3n2)n1	DT40 TDP1 no CPT 16µM, TDP1 cell CPT 21µM
O=C(NC(=S)Nc1ccc(S(=O)(=O)N2CCCCC2)cc1)c1cccs1	DT40 TDP1 no CPT 18.4µM, TDP1 cell CPT 25.9µM, ClpP mod inconclusive
Nc1oc2ccccc2c(=O)c1-c1ccc2c(c1)OCO2	DT40 TDP1 no CPT inconclusive, TDP1 cell CPT 18µM (no result: TDP1 inh)
CCCn1c(N)c(N(CCOC)C(=O)c2ccc(S(=O)(=O)N3CCOCC3)cc2)c(=O)[nH]c1=O	none (no result: TDP1 inh)
CCOC(=O)c1cc(-c2ccc(OC)cc2)n(CCC(=O)Nc2ccc(OC)cc2OC)c1C	DT40 TDP1 no CPT 21µM, TDP1 cell CPT 21µM
Cc1ccc(NC(=O)C2CCN(S(=O)(=O)c3ccccc3)CC2)cc1	none (no result: ClpP mod)
CCOC(=O)C1(Cc2ccccc2C)CCCN(C(=O)c2sccc2C)C1 (centres undefined)	DT40 TDP1 no CPT inconclusive, TDP1 cell CPT 18.4µM
CCC(C)Nc1nc2c(c(=O)[nH]c(=O)n2C)n1CCOc1ccccc1 (centres undefined)	DT40 TDP1 no CPT inconclusive, TDP1 cell CPT 21µM (no result: TDP1 inh)
COc1ccccc1/C=C/c1nc(C#N)c(NCc2ccccc2)o1	DT40 TDP1 no CPT inconclusive, TDP1 cell CPT inconclusive
Cc1ccc2cc(CN(CC3CCCO3)S(=O)(=O)c3ccccc3)c3nnnn3c2c1 (centres undefined)	TDP1 cell CPT 29µM
Cc1ccc2c(C)nc(Nc3nc(CSc4nc5ccccc5s4)cc(=O)[nH]3)nc2c1	DT40 TDP1 no CPT 5.2µM, TDP1 cell CPT inconclusive (no result: TDP1 inh, ClpP mod)
Cc1cc(C)c(S(=O)(=O)NCC(c2ccc(N(C)C)cc2)N2CCOCC2)c(C)c1 (centres undefined)	DT40 TDP1 no CPT inconclusive, TDP1 cell CPT inconclusive
O=C(NCCc1ccc(Cl)cc1)c1cc(-c2ccncc2)nc2ccccc12	DT40 TDP1 no CPT inconclusive, TDP1 cell CPT inconclusive (no result: TDP1 inh)
CCOC(=O)c1ccc(N2CCN(c3cc(C)ccc3C)CC2)c(NC(=O)Nc2ccc(CC)cc2)c1	DT40 TDP1 no CPT inconclusive, TDP1 cell CPT inconclusive
CCN(CC)S(=O)(=O)c1ccc(Cl)c(NC(=O)COc2ccc(OC)cc2)c1	none
COc1ccc(S(=O)(=O)Nc2cccc3c2O[C@H](CN(C)C(=O)Nc2ccc(C(F)(F)F)cc2)[C@@H](C)CN([C@H](C)CO)C3=O)cc1	TDP1 cell CPT inconclusive
Cc1cccc(NC(=O)c2sc(Cl)nc2-c2ccccc2)c1	DT40 TDP1 no CPT 18µM, TDP1 cell CPT inconclusive
COc1ccc(NC(=O)Nc2ccccc2OCc2cc(=O)n3ccccc3n2)c(OC)c1	DT40 TDP1 no CPT inconclusive, TDP1 cell CPT inconclusive
Cc1ccc(OCc2cc(C(=O)NC3CCc4ccccc43)no2)cn1 (centres undefined)	DT40 TDP1 no CPT 13µM, TDP1 cell CPT 18µM
O=C(NC(=S)N1CCN(Cc2ccc3c(c2)OCO3)CC1)c1ccc(Cl)cc1	DT40 TDP1 no CPT 21µM, TDP1 cell CPT inconclusive
FC(F)(F)c1ccc(C2[C@H]3CN(Cc4cccnc4)[C@H](c4ccccc4)C34CC2(c2cccnc2)C4)cc1 (some centres undefined)	DT40 TDP1 no CPT 21µM, TDP1 cell CPT 23µM
COC(=O)CC(=O)CSc1nc2cc(C(=O)NC(C)C)ccc2c(=O)n1CCc1ccccc1	DT40 TDP1 no CPT 23µM, TDP1 cell CPT inconclusive
CC(=O)Nc1ccc(S(=O)(=O)NCCC(=O)OCc2ccc([N+](=O)[O-])cc2)cc1	DT40 TDP1 no CPT 16.4µM, TDP1 cell CPT 13µM
COc1ccccc1NC(=O)N1CCN(c2ccccn2)CC1	none
CCN1CCN(Cc2c(O)ccc3oc(C)c(C(=O)Nc4ccc(OC)c(Cl)c4)c23)CC1	DT40 TDP1 no CPT inconclusive, TDP1 cell CPT 23µM
COc1cc2c(cc1OC)CN(CCC(=O)c1ccc(Br)cc1)CC2	DT40 TDP1 no CPT 1.6µM, TDP1 cell CPT 3.7µM (no result: ClpP mod)
CCC1(C)CC(=O)N(c2ccc(C(=O)O)c(O)c2)C1=O (centres undefined)	ClpP mod 25µM
CCOC(=O)c1cc2c(=O)n3ccccc3nc2n(Cc2ccco2)c1=NC(=O)c1cccc(Br)c1	DT40 TDP1 no CPT inconclusive, TDP1 cell CPT 16µM
CSc1ccc(CN2CCC(Oc3ccc(C(=O)N4CCCC4)cc3)CC2)cc1	DT40 TDP1 no CPT inconclusive
O=c1cc(-c2ccccc2)oc2cc(O)c(O)c(O)c12	DT40 TDP1 no CPT 30µM, TDP1 cell CPT 17µM!
CCn1ccc2cc(S(=O)(=O)N3CCCN(C(=O)Nc4ccc(C)c(F)c4)CC3)ccc21	none (no result: DT40 TDP1 no CPT, TDP1 cell CPT)
CC(C)=CCC/C(C)=C/CO/N=C1/[C@H]2O[C@@H]2[C@@H](O)[C@H]2[C@H]1CCn1c(=O)n(Cc3cc4c(cc3Cl)OCO4)c(=O)n12	none (no result: DT40 TDP1 no CPT, TDP1 cell CPT, ClpP mod)
Cc1cc(/C([O-])=C(/C(=S)Nc2ccccc2)[n+]2ccccc2)c(C)n1-c1ccccc1	DT40 TDP1 no CPT inconclusive, TDP1 cell CPT inconclusive
CCC(=O)Nc1cc2nn(-c3ccc(C)cc3)nc2cc1C	none
CC1(C)Nc2ccc(O)cc2-c2c1ssc2=S	DT40 TDP1 no CPT 2.06µM, TDP1 cell CPT 0.731µM
CN(C)c1ccc(CNC(=O)CCS(=O)(=O)c2ccc3c(c2)oc(=O)n3C)cc1	none
Cc1ccc(NC(=O)c2sc(-n3nc(C)c(Cc4ccc5c(c4)OCO5)c3C)nc2C)cc1C	DT40 TDP1 no CPT inconclusive, TDP1 cell CPT inconclusive
CC(=O)Nc1ccc2c(c1)C(C)(C)C(C)N2C (centres undefined)	DT40 TDP1 no CPT inconclusive, TDP1 cell CPT 16µM (no result: ClpP mod)
Cc1cc(C)c(NC(=O)Cc2csc(C)n2)c(Cl)c1	DT40 TDP1 no CPT inconclusive, TDP1 cell CPT inconclusive
Cc1cccc(-c2nc(CCNC(=O)Cc3ccc(F)cc3)cs2)c1	DT40 TDP1 no CPT 23.1µM, TDP1 cell CPT inconclusive
Cc1nn(C)cc1CN1CCOc2ccc(C(C)(O)COc3ccccc3)cc2C1 (centres undefined)	none (no result: TDP1 inh, ClpP mod)
CC1CCN(S(=O)(=O)c2ccc(Oc3ccc([N+](=O)[O-])cc3)cc2)CC1	DT40 TDP1 no CPT 16µM, TDP1 cell CPT 16µM
O=C(CSc1nc2ccccc2nc1N1CCCC1)Nc1ccc(Cl)cc1	DT40 TDP1 no CPT 25.9µM, TDP1 cell CPT inconclusive (no result: TDP1 inh)
CCN(CC)S(=O)(=O)c1ccc(Cl)c(NC(=O)COc2ccccc2[N+](=O)[O-])c1	DT40 TDP1 no CPT 23µM, TDP1 cell CPT inconclusive
OCCN(Cc1ccccc1)Cc1ccccc1Cl	TDP1 inh inconclusive

From PubChem BioAssay
